# HIF activator = HIF pathway transcriptional activation | U2OS HRE-luciferase reporter, luminescence; normalized: DMSO 0%, desferrioxamine 100% | activation, % at 7.5 µM (by protocol) | 0.32% of 300,000 active;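 active means mean activation of at least 10% of the iron chelator positive control signal, with at least half of replicates also reaching 10%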
# HSP90 refold inh = HSP90 refolding inhibition in rabbit reticulocyte lysate; AID 1789; inhibition, % at 5.6 µM; 0.91% of 290,000 active; luciferase refolding luminescence, 3 h;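 active means inhibition above the screen-wide mean plus 3 SD, computed separately per campaign, cut at about 16% in these data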;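 further: inhibitors lower the luminescence because luciferase stays unfolded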
# HSF1 activator = increases HSF-1 driven luciferase reporter signal | NIH3T3-HGL HSF-1 luciferase reporter, MG132, 8 h; 100% = twice DMSO control signal | activation, % at 9 µM | 1.7% of 300,000 active | AID 504408;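 active means mean replicate activation of at least 50% with a set share of replicates each reaching 50%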
# HSF1 inh = HSF1 inhibition; AID 2098; 0.77% of 300,000 active; activity change, negative = inhibition, % at 7.5 µM (by protocol); NIH3T3-HGL HSE-luciferase, MG132-induced, luminescence 8 h; hits give low values;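 active means more than half of replicate wells show activity change below -50%, luminescence cut by over half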;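 further: luciferase reports HSF-1 transcriptional activity via heat shock element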
# ARNT TACC3 PPI = disruptors of human ARNT/TACC3 interaction; Q9Y6A5; AlphaScreen His-ARNT PAS-B/GST-TACC3 binding, luminescence; TACC3 fragment carries E629A point mutation; inhibition, % at 9.99 µM; 0.66% of 390,000 active;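 active means mean inhibition of replicates at least 50% and at least half of replicates each reaching 50%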
# HSP90 confirm = confirmation of HSP90 inhibitors | inhibition, % at 5.9 µM | 64% of 2,300 active | shares compounds with HSP90 refold inh | AID 1846 | rabbit reticulocyte lysate, luciferase refolding luminescence, 3 h; in the data active means inhibition above about 18%
# luciferase ctr = counter-screen for HSP90 inhibitors: inhibitors of firefly luciferase; shares compounds with HSP90 refold inh; purified native firefly luciferase, luminescence; inhibition, % at 5.9 µM; 48% of 2,300 active; AID 1847;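 active means inhibition above the mean inhibition of all tested sample wells plus 3 SD, cut at about 10% in these data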
# Target sequence (P08659 whole entry, looked up): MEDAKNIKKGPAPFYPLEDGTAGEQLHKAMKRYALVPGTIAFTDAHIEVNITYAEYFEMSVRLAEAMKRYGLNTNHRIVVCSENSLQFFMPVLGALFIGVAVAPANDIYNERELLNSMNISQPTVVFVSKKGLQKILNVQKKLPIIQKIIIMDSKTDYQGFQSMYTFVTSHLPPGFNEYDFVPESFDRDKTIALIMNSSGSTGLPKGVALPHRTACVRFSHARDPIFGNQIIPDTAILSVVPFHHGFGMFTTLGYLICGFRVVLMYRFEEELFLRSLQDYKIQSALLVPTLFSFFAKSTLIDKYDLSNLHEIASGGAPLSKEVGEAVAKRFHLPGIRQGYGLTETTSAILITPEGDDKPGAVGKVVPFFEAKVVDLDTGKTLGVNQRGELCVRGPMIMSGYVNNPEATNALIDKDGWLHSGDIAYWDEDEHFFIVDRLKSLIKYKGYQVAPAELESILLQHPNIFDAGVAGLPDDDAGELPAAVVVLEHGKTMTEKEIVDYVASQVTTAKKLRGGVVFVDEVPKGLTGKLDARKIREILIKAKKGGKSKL
# Numbers stand for hits; n = inactive; u = inconclusive; x = no result shown. Most compounds without a hit are left out; they make up all but 3.1% or so of the library.
SMILES,HIF activator,HSP90 refold inh,HSF1 activator,HSF1 inh,ARNT TACC3 PPI,HSP90 confirm,luciferase ctr
COc1ccc2nc(/C=N/NC(=O)[C@@H]3CCCN3C(=O)OC(C)(C)C)ccc2c1,n,40.6,n,n,n,25.7,n
COc1ccccc1OCc1ccc(C(=O)N(C)c2ccccc2)o1,n,31.9,n,n,n,n,n
C[C@@H]1CN([C@H](C)CO)C(=O)c2cc(Br)cnc2O[C@@H]1CN(C)C(=O)C1CCCCC1,x,x,x,x,n,x,x
Cc1ccccc1-c1nc2sc3c(c2c(=O)n1N)CCCC3,n,37.6,n,-60.2,n,36.6,37.0
Cc1cc(C(=O)CN2C(=O)c3ccccc3S2(=O)=O)c(C)n1CC1CCCO1 (stereo not drawn),n,24.3,n,u,n,27.9,n
O=C(NCCc1ccccc1)c1ccc([N+](=O)[O-])cc1,n,23.4,n,n,n,34.2,29.9
COc1ccc(-c2cnc3c(c2)C(=O)N([C@@H](C)CO)C[C@H](C)[C@@H](CN(C)S(C)(=O)=O)O3)cc1,x,x,x,x,n,x,x
COc1ccc(S(=O)(=O)Nc2ccc3c(c2)C(=O)N([C@H](C)CO)C[C@@H](C)[C@@H](CN(C)S(=O)(=O)c2ccc(F)cc2)OCCCC[C@H](C)O3)cc1,x,x,x,x,n,x,x
COc1ccc(-n2nc(C(=O)NCC(=O)N3CCN(Cc4ccccc4)CC3)c3ccccc3c2=O)cc1,n,24.4,n,n,n,n,n
C[C@H](CO)N1C[C@H](C)[C@@H](CN(C)C(=O)C2CC2)Oc2ncc(C#Cc3ccccc3F)cc2C1=O,x,x,x,x,n,x,x
O=C(CSc1ccc(-c2ccccn2)nn1)c1ccc(F)cc1,n,n,n,n,n,x,x
O=C(NCCc1ccc(Cl)cc1)c1ccc2c(c1)OCCO2,n,17.6,n,n,n,26.9,23.4
O=C(c1cccc(F)c1)N1CCCCN2[C@H](CO)[C@H](c3ccc(-c4cccnc4)cc3)[C@@H]2C1,x,x,x,x,n,x,x
O=C(Nc1nccs1)c1cc2c(s1)CCCCC2,n,59,n,n,n,86,81
Cc1ccc(NC(C)C(=O)N/N=C/c2ccc([N+](=O)[O-])s2)cc1 (stereo not drawn),n,35,n,n,n,n,n
CCCCN=C1NN=C(c2ccc3c(c2)OCCO3)CS1,n,51.6,n,n,n,42.3,35.0
CC(Oc1ccccc1)C(=O)Nc1ccc(S(=O)(=O)Nc2nccs2)cc1 (stereo not drawn),n,40.5,n,n,n,n,n
O=C(Nc1ccc2c(c1)OCCO2)c1ccc(Cl)cc1Cl,n,33,u,n,n,40,30
CO[C@@H]1CN(C)C(=O)c2ccc(NC(=O)Nc3ccccc3Cl)cc2OC[C@@H](C)N(Cc2ccccc2C(=O)O)C[C@H]1C,x,x,x,x,n,x,x
CC(C)c1ccc(OCc2ccc(C(=O)O)o2)cc1,x,93.8,x,x,n,94.1,80.2
Cc1noc(C)c1S(=O)(=O)N(C)C[C@H]1OCCCC[C@H](C)Oc2ccc(NS(=O)(=O)c3ccc(Cl)cc3)cc2C(=O)N([C@H](C)CO)C[C@@H]1C,x,x,x,x,n,x,x
COc1cccc(CNC(=O)C[C@@H]2CC[C@@H](NC(=O)C3CC3)[C@@H](CO)O2)c1,x,x,x,x,n,x,x
CC(=O)c1coc2c1cc(O)c1ccccc12,n,n,n,n,n,x,x
CCCOc1ccc(/C=N/Nc2ccc(C(=O)O)cc2)c(OCCC)c1,n,29.3,n,-56.4,n,43.7,47.8
COc1cccc(NC(=O)c2ccc3c(c2)OCO3)c1,n,29.2,n,n,n,20.0,n
SMILES,HIF activator,HSP90 refold inh,HSF1 activator,HSF1 inh,ARNT TACC3 PPI,HSP90 confirm,luciferase ctr
CC(C)c1ccc(/C=N/Nc2ccc(C(=O)O)cc2)cc1,n,61.3,n,-90.0,n,89.6,84.9
O=C(O)c1ccc(N/N=C/c2ccc(OC(=O)c3ccccc3Cl)cc2)cc1,n,36.0,n,-55.1,n,88.4,n
CC(C)c1ccc(OCc2ccc(C(=O)NN3CCN(C)CC3)o2)cc1,n,18.8,n,n,x,18.1,n
Cc1nc(NC(=O)c2ccccc2O)sc1C,n,n,n,n,n,x,x
COc1ccc2cc(C(=O)N/N=C/c3sc4ccccc4c3O)ccc2c1,n,17.5,n,n,64.5,n,n
CNC(=O)C[C@H]1CC[C@@H]2[C@H](COc3ccc(NC(=O)c4cccc(F)c4)cc3C(=O)N2C)O1,x,x,x,x,n,x,x
COCCCN1C(=O)c2ccc(C(=O)NCCc3ccccc3)cc2C1=O,n,22.1,n,n,n,41.8,23.5
COc1ccc(-c2cc(=O)[nH][nH]2)cc1OC,n,34,n,n,50,n,n
C[C@H](CO)N1C[C@H](C)[C@@H](CN(C)C(=O)C2CCCCC2)OCCCC[C@H](C)Oc2ccc(NC(=O)Nc3ccc4c(c3)OCO4)cc2C1=O,x,x,x,x,n,x,x
O=C(O)Cc1ccc(NC(=O)Nc2ccc(Br)cc2)cc1,n,n,n,n,n,x,x
Cc1ccc(C)c2[nH]c(=O)c(CN(CC3CCCO3)C(=S)NCc3ccco3)cc12 (stereo not drawn),n,n,n,n,n,x,x
O=C(NCCc1ccccc1)c1cccc(N2CCCC2=O)c1,n,35.0,n,n,n,52.5,33.2
COc1ccc(S(=O)(=O)N2C[C@H](O)COC[C@@H]3O[C@@H](CC(=O)NCc4ccc(Cl)c(Cl)c4)CC[C@H]32)cc1,x,x,x,x,n,x,x
CC(=O)Oc1ccc(C(=O)Nc2ccc3c(c2)OCCO3)cc1,n,n,n,n,n,x,x
O=S(=O)(Nc1cc(Sc2ncn[nH]2)c(O)c2ccccc12)c1ccccc1,x,92.8,x,x,x,n,9.4
Cc1ccc(OCc2nnnn2-c2ccccc2)cc1,n,75,n,n,n,n,n
CCC(=O)N1CCc2cc(S(=O)(=O)NCCC(=O)Nc3cc(C)cc(C)c3)ccc21,n,n,n,n,n,x,x
C[C@H](NC(=O)c1nc[nH]c1C(=O)NCC(=O)OCc1ccccc1)C(=O)OC(C)(C)C,n,62,n,n,n,n,n
Cc1ccc(S(=O)(=O)Nc2ccc3c(c2)CC(=O)N([C@H](C)CO)C[C@H](C)[C@H](CN(C)CC2CCCCC2)O3)cc1,x,x,x,x,n,x,x
C[C@@H]1CCCCO[C@@H](CN(C)S(=O)(=O)c2cn(C)cn2)[C@H](C)CN([C@H](C)CO)C(=O)c2cc(NS(=O)(=O)c3cccs3)ccc2O1,x,x,x,x,n,x,x
COc1ccc(-c2cn(CC[C@H]3CC[C@H](N)[C@@H](CO)O3)nn2)cc1,x,x,x,x,n,x,x
Cn1c(=N)n(CC(=O)c2ccc(Cl)c(Cl)c2)c2ccccc21,n,41.2,n,-62.7,n,47.2,50.1
CC(Oc1ccc2c(c1)oc(=O)c1ccccc12)C(=O)NC(Cc1c[nH]c2ccc(O)cc12)C(=O)O (stereo not drawn),n,46.9,n,n,n,n,n
O=C(N[C@H]1CC[C@@H](CCn2cc(C3CC3)nn2)O[C@@H]1CO)c1cccnc1,x,x,x,x,n,x,x
CCN(CC)P(=O)(Nc1ccc([N+](=O)[O-])cc1)c1c(C)nn(CCC#N)c1NC(=O)c1ccc(Cl)cc1 (stereo not drawn),n,57.4,n,n,n,n,n
O=C(O)C1CCCCC1C(=O)Nc1ccc2c(c1)OCCO2 (stereo not drawn),n,29.2,n,-65.4,n,n,n
Cc1ncoc1C(=O)Nc1ccc2c(c1)OCCO2,n,n,n,n,n,x,x

# Source: PubChem (several laboratories)
